{
  "source": "paper PMC4336329",
  "about": "(PLoS ONE, 2015)",
  "note": "In all, about 310,000 compounds went through this assay and about 14,000 (4.5%) showed an effect of 50% or more. Effects have a minus sign here. Many of the other results were omitted from the sample, so strong results are more common in it than they were.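 Further: peak tail current of the secondary pulse compared with the same well before compound.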",
  "data": [
    {"biological_target": "human ether-à-go-go-related gene (hERG) potassium channel (human, UniProt Q12809)", "sequence (Q12809 whole entry, looked up)": "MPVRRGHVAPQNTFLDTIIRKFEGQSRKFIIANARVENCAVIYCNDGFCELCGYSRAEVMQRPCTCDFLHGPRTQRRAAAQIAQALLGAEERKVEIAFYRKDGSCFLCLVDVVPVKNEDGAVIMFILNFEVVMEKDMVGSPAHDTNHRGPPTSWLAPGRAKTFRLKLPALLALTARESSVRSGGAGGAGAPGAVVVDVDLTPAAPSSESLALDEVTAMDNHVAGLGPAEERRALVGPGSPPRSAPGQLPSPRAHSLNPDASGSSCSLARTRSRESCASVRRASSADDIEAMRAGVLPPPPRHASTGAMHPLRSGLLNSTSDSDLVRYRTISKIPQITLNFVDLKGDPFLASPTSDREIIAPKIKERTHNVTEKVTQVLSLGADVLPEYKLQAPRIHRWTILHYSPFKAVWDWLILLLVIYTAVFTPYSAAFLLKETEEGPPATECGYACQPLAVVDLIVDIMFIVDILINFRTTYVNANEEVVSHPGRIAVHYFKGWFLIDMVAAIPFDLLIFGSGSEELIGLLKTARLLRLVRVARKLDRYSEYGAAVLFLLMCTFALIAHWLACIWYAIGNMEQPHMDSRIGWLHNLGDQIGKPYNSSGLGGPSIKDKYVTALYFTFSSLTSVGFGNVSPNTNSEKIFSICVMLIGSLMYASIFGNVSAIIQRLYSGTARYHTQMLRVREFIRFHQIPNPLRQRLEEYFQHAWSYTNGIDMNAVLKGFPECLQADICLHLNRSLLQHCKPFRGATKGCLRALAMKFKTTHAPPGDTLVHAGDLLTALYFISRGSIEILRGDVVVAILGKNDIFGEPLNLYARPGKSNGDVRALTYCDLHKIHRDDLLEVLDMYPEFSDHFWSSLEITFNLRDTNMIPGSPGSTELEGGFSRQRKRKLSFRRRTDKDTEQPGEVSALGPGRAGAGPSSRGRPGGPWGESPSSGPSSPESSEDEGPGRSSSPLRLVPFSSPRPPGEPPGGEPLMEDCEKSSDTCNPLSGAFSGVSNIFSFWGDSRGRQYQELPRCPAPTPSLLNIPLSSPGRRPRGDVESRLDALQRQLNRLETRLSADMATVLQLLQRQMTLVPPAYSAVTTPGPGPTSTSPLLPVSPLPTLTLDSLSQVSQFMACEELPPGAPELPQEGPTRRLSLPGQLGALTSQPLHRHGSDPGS", "assay": "primary screen, population patch clamp on CHO cells stably expressing hERG; higher = less effect of the substance", "units": {"hERG current change (%, negative = inhibition) at 10uM": "%"}, "values": [
      {"smiles": "O=C(COc1ccc(Cl)cc1Cl)Nc1ccc(CN2CCOCC2)cc1", "hERG current change (%, negative = inhibition) at 10uM": 15.4},
      {"smiles": "C=CCN1C(=O)C(Cc2ccc(F)cc2)S/C1=N/N=C/c1cccs1", "note": "(stereo not drawn)", "hERG current change (%, negative = inhibition) at 10uM": -9.46},
      {"smiles": "Cc1ccc2nc(-c3cccnc3)c(NC3CCCC3)n2c1", "hERG current change (%, negative = inhibition) at 10uM": -19.7},
      {"smiles": "NC(=O)C(F)(F)C12OC3C4C5CC(C6C5C3C61)C42", "note": "(stereo not drawn)", "hERG current change (%, negative = inhibition) at 10uM": 15.1},
      {"smiles": "CCOC(=O)c1nn(-c2ccc(Cl)cc2)c(C)cc1=O", "hERG current change (%, negative = inhibition) at 10uM": -0.00902},
      {"smiles": "CCOC(=O)C1CCCN(c2c(C(=O)c3ccccc3)cnc3ccccc23)C1", "note": "(stereo not drawn)", "hERG current change (%, negative = inhibition) at 10uM": -26.5},
      {"smiles": "O=C(NCCCc1nc2ccccc2[nH]1)c1cccs1", "hERG current change (%, negative = inhibition) at 10uM": -5.12},
      {"smiles": "O=c1[nH]cnc2c1cnn2Cc1ccccc1Cl", "hERG current change (%, negative = inhibition) at 10uM": 11.7},
      {"smiles": "O=C(Nc1ccc2c(c1)OCO2)c1cc(-c2ccccc2Cl)on1", "hERG current change (%, negative = inhibition) at 10uM": 15.3},
      {"smiles": "Nc1cc(-c2ccc(Cl)cc2)nn1S(=O)(=O)c1ccc(Cl)cc1", "hERG current change (%, negative = inhibition) at 10uM": 19.1},
      {"smiles": "COc1ccc(S(=O)(=O)N(CC(N)=O)C2CCCCC2)cc1Cl", "hERG current change (%, negative = inhibition) at 10uM": 4.39},
      {"smiles": "Cc1ccc(S(=O)(=O)N(C)C)cc1NC(=O)COC(=O)/C=C/c1ccc2c(c1)OCO2", "hERG current change (%, negative = inhibition) at 10uM": -9.63},
      {"smiles": "COc1ccccc1N1C(=O)c2ccc(C(=O)Nc3ccc(F)cc3)cc2C1=O", "hERG current change (%, negative = inhibition) at 10uM": 1.07},
      {"smiles": "C/C(=N\\Nc1nc(-c2ccccn2)nc2ccccc12)c1ccc(F)cc1", "hERG current change (%, negative = inhibition) at 10uM": 11},
      {"smiles": "COc1ccc(NS(=O)(=O)c2cc3c(cc2C)N(C)CCO3)cc1", "hERG current change (%, negative = inhibition) at 10uM": -10.5},
      {"smiles": "CC1(C)CC(=O)C2=C(C1)N(CCN1CCOCC1)C1=C(C(=O)CC(C)(C)C1)C2c1cccc(F)c1", "hERG current change (%, negative = inhibition) at 10uM": -33.5},
      {"smiles": "O=C(NCCC1CCCCN1S(=O)(=O)c1ccc(F)cc1)C(=O)NCc1ccccn1", "note": "(stereo not drawn)", "hERG current change (%, negative = inhibition) at 10uM": -11.9},
      {"smiles": "CC(C)CCn1c(=O)c2ccccc2n2c(CCl)nnc12", "hERG current change (%, negative = inhibition) at 10uM": -32.8},
      {"smiles": "Cc1cc(OCC(=O)NC(C)(C)C)ccc1Cl", "hERG current change (%, negative = inhibition) at 10uM": 7.04},
      {"smiles": "CCOC(=O)CSc1nnc(-c2cccs2)n1-c1ccccc1", "hERG current change (%, negative = inhibition) at 10uM": -42.8},
      {"smiles": "CCOC(=O)c1cnc2ccc(OCC)cc2c1NCCN1CCOCC1.Cl", "hERG current change (%, negative = inhibition) at 10uM": -67.9},
      {"smiles": "Cc1ccc(CNC(=O)CN2C(=O)COc3ccc(S(=O)(=O)N4CCCCC4)cc32)o1", "hERG current change (%, negative = inhibition) at 10uM": 16},
      {"smiles": "Cn1ccc(NC(=O)c2ccc(Cl)cc2Cl)n1", "hERG current change (%, negative = inhibition) at 10uM": 7.79},
      {"smiles": "CCC12OC(=N)C(C#N)(C1C)C(C#N)(C#N)C(c1ccccc1)O2", "note": "(stereo not drawn)", "hERG current change (%, negative = inhibition) at 10uM": 2.68},
      {"smiles": "O=C(O)c1ccc2c(=O)n3cc(C(=O)c4ccccc4O)cc(Cl)c3nc2c1", "hERG current change (%, negative = inhibition) at 10uM": 1.38},
      {"smiles": "Cc1ccc(N2C(=O)C3C4C=CC(CC4)C3C2=O)cc1Br", "note": "(stereo not drawn)", "hERG current change (%, negative = inhibition) at 10uM": 15.4},
      {"smiles": "CCOc1ccc(-n2c(-c3ccccc3)c[nH]c2=S)cc1", "hERG current change (%, negative = inhibition) at 10uM": 20.6},
      {"smiles": "Cc1ccccc1NC(=O)N1CCC(C(=O)c2ccc(F)cc2)CC1", "hERG current change (%, negative = inhibition) at 10uM": -16.3},
      {"smiles": "CCCCn1c(O)c(N=Nc2ccccn2)c2ccccc21", "hERG current change (%, negative = inhibition) at 10uM": 7.6},
      {"smiles": "N#C/C(=N\\Nc1cccc(C(F)(F)F)c1)C(=O)c1ccsc1", "hERG current change (%, negative = inhibition) at 10uM": 11.3},
      {"smiles": "Cl.N=c1sccn1CC(=O)Nc1ccc(Cl)c(S(=O)(=O)N2CCOCC2)c1", "hERG current change (%, negative = inhibition) at 10uM": -50.4},
      {"smiles": "N#Cc1cccc(Nc2c3c(nc4ccccc24)CCC3)c1", "hERG current change (%, negative = inhibition) at 10uM": -72.2},
      {"smiles": "COc1ccc(NS(=O)(=O)c2cccc(Cl)c2)cc1S(=O)(=O)N1CCCCC1", "hERG current change (%, negative = inhibition) at 10uM": 7.81},
      {"smiles": "Cl.N=c1n(CCN2CCCCC2)c2ccccc2n1CC(O)COc1ccccc1", "note": "(stereo not drawn)", "hERG current change (%, negative = inhibition) at 10uM": -68.2},
      {"smiles": "Cc1ccccc1-c1nc(S(=O)(=O)c2ccc(Cl)cc2)c(NCCN2CCOCC2)o1", "hERG current change (%, negative = inhibition) at 10uM": -20.2},
      {"smiles": "COc1cc(C(C)=O)ccc1OCC(=O)Nc1ccc(Cl)c(S(=O)(=O)N2CCOCC2)c1", "hERG current change (%, negative = inhibition) at 10uM": -66.7},
      {"smiles": "Br.O=C(CN1C2=NCCN2c2ccccc21)c1ccc(Br)s1", "hERG current change (%, negative = inhibition) at 10uM": -64.5},
      {"smiles": "COc1ccc2c(c1)C=C(CN1CCN(C3CCCC3)C(CCO)C1)CO2", "note": "(stereo not drawn)", "hERG current change (%, negative = inhibition) at 10uM": -68.2},
      {"smiles": "CCCNc1c(NS(=O)(=O)c2cccc(C#N)c2)c(=O)oc2ccccc12", "hERG current change (%, negative = inhibition) at 10uM": -58.7},
      {"smiles": "CCCCC(=O)Nc1ccc(C(=O)NNC(=O)CCCOc2ccc(Cl)cc2Cl)cc1", "hERG current change (%, negative = inhibition) at 10uM": 7.25},
      {"smiles": "CCOC(=O)CNS(=O)(=O)c1cc(-c2nn(C)c(=O)c3ccccc23)ccc1C", "hERG current change (%, negative = inhibition) at 10uM": -52.8},
      {"smiles": "CCn1c(SCC(=O)Nc2ccc3c(c2)OCCO3)nnc1-c1ccccn1", "hERG current change (%, negative = inhibition) at 10uM": -16.1},
      {"smiles": "Nn1c(SCc2ccc(Br)cc2)nnc1-c1ccccn1", "hERG current change (%, negative = inhibition) at 10uM": 17.5},
      {"smiles": "CCOC(=O)C1(CC2CCCCO2)CCN(Cc2nc(C(C)C)cs2)CC1", "note": "(stereo not drawn)", "hERG current change (%, negative = inhibition) at 10uM": -5.24},
      {"smiles": "Cc1cnc(C(=O)N2CCCC(C(=O)c3ccc(C(C)(C)C)cc3)C2)cn1", "note": "(stereo not drawn)", "hERG current change (%, negative = inhibition) at 10uM": -20.7},
      {"smiles": "COc1ccc(-n2c(C)c(C)c3c(NCCN(C)C)ncnc32)cc1", "hERG current change (%, negative = inhibition) at 10uM": -32.4},
      {"smiles": "Cl.O=C(NCCc1ccccn1)c1cc(-c2cccc3ccccc23)nc2ccccc12", "hERG current change (%, negative = inhibition) at 10uM": -27.1},
      {"smiles": "COc1ccc(N2CCN(c3ccnc4cc(Cl)ccc34)CC2)cc1", "hERG current change (%, negative = inhibition) at 10uM": -36.5},
      {"smiles": "Cc1c(Br)c([N+](=O)[O-])nn1CC(=O)N1CCCc2ccccc21", "hERG current change (%, negative = inhibition) at 10uM": 2.48},
      {"smiles": "O=[N+]([O-])c1ccc(-c2nnc(-c3ccccc3)c(NCCCO)n2)cc1", "hERG current change (%, negative = inhibition) at 10uM": -67.3},
      {"smiles": "Cn1cnnc1SCC(=O)Nc1cc(S(=O)(=O)N2CCCCCC2)ccc1Cl", "hERG current change (%, negative = inhibition) at 10uM": -17.8},
      {"smiles": "CCCNC(=O)[C@H]1N2C(=O)c3c(ccc(OC)c3OC)C2SC1(C)C", "note": "(stereo partly drawn)", "hERG current change (%, negative = inhibition) at 10uM": 16.4},
      {"smiles": "N#Cc1ccc(CSc2nnc(-c3ccccc3)n2Cc2ccco2)cc1", "hERG current change (%, negative = inhibition) at 10uM": -26.8},
      {"smiles": "CCOC(=O)C1CCCN(C(=O)c2cc(-c3ccc(C)cc3)nc3ccccc23)C1", "note": "(stereo not drawn)", "hERG current change (%, negative = inhibition) at 10uM": -37.6},
      {"smiles": "COC(=O)CCSCC(=O)Nc1cc(C)on1", "hERG current change (%, negative = inhibition) at 10uM": -14.4},
      {"smiles": "COc1ccc2c(CC(=O)OCC(=O)Nc3ccccc3[N+](=O)[O-])coc2c1", "hERG current change (%, negative = inhibition) at 10uM": 19.4},
      {"smiles": "CCOC(=O)c1c(NC(=O)CSc2nc3ccc(C)cc3[nH]2)sc2c1CC(C)(C)NC2(C)C", "hERG current change (%, negative = inhibition) at 10uM": -44.3}
    ]}
  ]
}
